# HPGD block: qHTS Assay for Inhibitors of HPGD (15-Hydroxyprostaglandin Dehydrogenase) | 15-hydroxyprostaglandin dehydrogenase [NAD(+)] (Homo sapiens), P15428 | purified HPGD, NADH fluorescence kinetic, PGE2 substrate | Potency, µM, inactives show top-dose activity change, negative = inhibition, usual class: inhibitors | hit rate 4.3% among 150,000 | AID 894, 2007; also: potency is read from the fitted curve at half-maximal effect
# Target sequence (P15428 whole entry, looked up): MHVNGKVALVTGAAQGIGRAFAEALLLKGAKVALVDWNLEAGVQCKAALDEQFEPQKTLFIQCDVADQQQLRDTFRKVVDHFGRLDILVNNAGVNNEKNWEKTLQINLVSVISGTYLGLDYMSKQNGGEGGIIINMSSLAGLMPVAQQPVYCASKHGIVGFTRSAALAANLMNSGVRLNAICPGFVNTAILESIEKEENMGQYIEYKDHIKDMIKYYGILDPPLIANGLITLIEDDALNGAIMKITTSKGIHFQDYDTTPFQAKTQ
#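 NADH formation kinetics: reaction with 30 uM PGE2 and 1 mM NAD+ (final), 20 nM enzyme, Tris-HCl pH 8 with Tween 20, after 15 min compound preincubation at room temperature. Fluorescence change, last versus first of five reads.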
# Lamin A splicing: qHTS Assay for Modulators of Lamin A Splicing; HeLa LMNA splicing GFP/RFP minigene ratio, 48 h; Potency, µM (series often up to 46.1 µM), for the others: at the top dose ratio change, negative = inhibition, usual class: inhibitors; hit rate 0.01% among 200,000; active = well fitted inhibition curve with a large enough effect in the signal ratio, with a control signal flat, not every such curve was filed as active; inconclusive = small, poorly fitted or top-dose-only effect, or effect the other way, or a change in a side signal; the % refers to the signal ratio; also: potency is read from the fitted curve at half-maximal effect
#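 S3 HeLa cells stably expressing lamin A-EGFP splicing minigene plus DsRed2, 600 cells/well, 48 h compound exposure at 37C. Laser-scanning cytometry; analysed as GFP (500-530 nm)/RFP (575-640 nm) total intensity ratio; 0.5% DMSO vehicle.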
# PNC inhibitor: High Content Assay for Compounds that inhibit the Assembly of the Perinucleolar Compartment; PC3M PTB-GFP, PNC prevalence imaging, 16 h; hits give low values; activity change (PNC), negative = inhibition, % at 10 µM; hit rate 3.1% among 140,000; AID 2417, 2010;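 active = readout at or below -70, meaning at least 70% loss of cells showing the perinucleolar compartment, a nuclear body marking cancer cells; inconclusive = readout between -30 and a set limit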;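 also: plate controls were DMSO wells for no effect and camptothecin positive control wells for full effect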
#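 Compounds are pinned in duplicate onto adhered PC3M cells stably expressing GFP-tagged PTB and incubated 16 h at 37 C. Cells are then fixed, nuclei stained with Hoechst, and PNC-positive cells counted.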
# ALDH1A1 block: qHTS Assay for Inhibitors of Aldehyde Dehydrogenase 1 (ALDH1A1). Aldehyde dehydrogenase 1A1 (Homo sapiens), P00352. Purified ALDH1A1, NADH fluorescence, propionaldehyde substrate. Potency, µM (titrated, usually from 75.3 µM), inactives show at the highest dose activity, negative = inhibition, actives largely listed as inhibitors. hit rate 7.3% among 220,000. AID 1030, 2008;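 also: potency is read from the fitted curve at half-maximal effect; plate controls were no enzyme wells and a reference inhibitor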
# Target sequence (P00352 whole entry, looked up): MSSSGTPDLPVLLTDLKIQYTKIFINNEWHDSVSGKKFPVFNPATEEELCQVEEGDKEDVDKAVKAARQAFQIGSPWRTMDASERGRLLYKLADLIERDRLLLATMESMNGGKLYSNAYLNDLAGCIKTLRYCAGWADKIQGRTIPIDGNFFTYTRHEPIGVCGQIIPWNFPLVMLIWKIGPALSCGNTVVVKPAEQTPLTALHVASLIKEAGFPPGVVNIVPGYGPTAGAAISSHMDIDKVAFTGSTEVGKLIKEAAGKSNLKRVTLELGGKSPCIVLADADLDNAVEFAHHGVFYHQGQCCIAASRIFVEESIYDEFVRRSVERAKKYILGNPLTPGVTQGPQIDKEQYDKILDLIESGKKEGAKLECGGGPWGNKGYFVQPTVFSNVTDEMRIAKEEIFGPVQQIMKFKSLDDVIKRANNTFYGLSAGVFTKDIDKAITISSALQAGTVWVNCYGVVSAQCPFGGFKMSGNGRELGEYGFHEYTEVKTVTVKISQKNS
# KinaseGlo FLuc: Counterscreen for Luciferase (Kinase-Glo TM) Inhibition. Luciferin 4-monooxygenase (Photuris pensylvanica), Q27757. Kinase-Glo luciferase, ATP luminescence, 8 min. Potency, µM (highest dose often 38.3 µM), without a hit: at the top dose activity change, negative = inhibition, actives largely listed as inhibitors. hit rate 0.28% among 200,000. AID 1379, 2008; active = well fitted inhibition curve with a large enough effect; inconclusive = small, poorly fitted or top-dose-only effect; also: potency is read from the fitted curve at half-maximal effect; nearly all actives have a fitted effect of over 60% in size
#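 Substrate mix (final 50 mM imidazole pH 7.2, 50 mM KCl, 7 mM MgCl2, 10 uM ATP, 0.01% Tween 20, 0.05% BSA) plus pin-tool compound, then Kinase-Glo detection mix; 8 min ambient, luminescence read.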
# An asterisk follows results filed as active; u = inconclusive; x = not tested or not shown; [ ] = another dose, or the depositor's remark. Sampled rows, rich in hits. Any-hit rate of the full collection: about 10%. Unless noted, calls follow the shape of the dose curve; as a rule, active = well fitted inhibition curve with a large enough effect (not every such curve was filed as active); inconclusive = small, poorly fitted or top-dose-only effect, or another doubt; inactive = no such curve, though single readings can be large or run the other way. Unless noted, % is scaled to controls: 0 for no effect and ±100 for the full control effect.
SMILES,HPGD block,Lamin A splicing,PNC inhibitor,ALDH1A1 block,KinaseGlo FLuc
O=C(NCCO)C(O)C(O)C(=O)NCCO (centres undefined),x,-5.8%[46 µM],x,17.8µM*,0.6%
CCOC(=O)C(C)NC(=O)c1c(C)oc2ncn(CC(C)C)c(=O)c12 (centres undefined),x,-14.8%[46 µM],x,x,x
c1ccc(-c2noc(-c3cccc4ccccc34)n2)nc1,u,-6.3%,33.9,u,-22.1%
COc1ccc(-n2c(=O)c(C)nc3cnc(Nc4cccc(OC)c4)nc32)cc1,-13.1%,x,x,u,-1.1%
COc1ccc2[nH]c(C)c(CCN(Cc3cccs3)C(=S)Nc3ccccc3)c2c1,-7.3%,u,-9.1,u,-3.8%
COc1ccc2[nH]cc(CCNc3ccnc(-c4ccccc4Cl)n3)c2c1,x,u,x,25.1µM*,x
CCCCC/C=C\C/C=C\C/C=C\CCCCC(=O)NCCCC(=O)O,0.0%,x,x,-1.3%,-1.9%
COc1ccc(-n2c(SCC(=O)Nc3ncc(Cl)cc3Cl)nc3ccccc32)cc1,x,u,x,-1.3%,0.5%
CC(C)=CCC/C(C)=C/CC/C(C)=C/CSCC(=O)O,-11.9%,x,x,-0.4%,0.9%
COc1ccc(CCN2C(=O)CC(C(N)=O)SC2=Nc2ccccc2)cc1OC (centres undefined),-9.0%,11.1%,u,14.1µM*,-0.3%
CN1CCN(c2ncc3nc(-c4cn(C)c5ccccc45)c(=O)n(CCC#N)c3n2)CC1,x,18.6%,x,u,x
CC(=O)Nc1ccc2c(c1)CCCN2C(=O)c1ccccc1,-0.4%,5.1%,-3.1,14.1µM*,-1.8%
CCCCNC(=O)/C=C/c1ccc(OC)c(Br)c1,25.1µM*,-4.2%,u,-0.8%,3.7%
CCN1CCN(C(c2ccccc2)c2sc3nc(-c4ccco4)nn3c2O)CC1 (centres undefined),x,0.4%[46 µM],x,x,x
N#CCCN(CC#Cc1ccccc1)OCc1ccccc1,x,x,x,-15.4%[13.5 µM],x
Cc1ccccc1CS(=O)(=O)c1nnc([C@H](Cc2ccccc2)NC(=O)OC(C)(C)C)o1,7.08µM*,u,u,14.1µM*,-2.8%
CCCC(=O)C1=C(c2ccccc2)C(C#N)(C#N)C(C#N)=C1N,1.41µM*,9.7%,0.7,u,-2.5%
CCN(CC)S(=O)(=O)c1ccc(NS(=O)(=O)c2ccc(O)c([N+](=O)[O-])c2)cc1,35.5µM*,-7.6%,-19.6,5.01µM*,1.6%
O=C(CSc1n[nH]c(-c2cccs2)n1)NCc1ccc2c(c1)OCO2,12.6µM*,15.9%,u,0.6%,17.5%
COc1ccc(C(=O)NCC(=O)OCC(=O)NCc2cccs2)cc1,x,5.5%[46 µM],x,u,4.7%
CC(C)COc1ccc(C(=O)Nc2sc3c(c2C(=O)O)CC(C)(C)OC3)cc1,x,x,x,20µM*,0.1%
COc1ccc(S(=O)(=O)Cc2ccc(C(=O)N3CCN(C(=O)c4ccco4)CC3)o2)cc1,-16.2%,1.4%,15.0,5.97µM*,3.1%
Cc1ccc(C(=O)CCC(=O)N2CCN(C(=O)c3ccco3)CC2)cc1,x,4.1%[46 µM],x,22.4µM*,1.1%
COc1ccc(-c2nn(-c3ccccc3)cc2/C=N/NC(N)=S)cc1OC,-28.2%,u,-111.9*,11.1%,0.8%
CC(Oc1ccc(F)cc1)C(=O)/C=C\N(C)C (centres undefined),-26.2%,-9.6%,-88.4*,7.5%,2.0%
SMILES,HPGD block,Lamin A splicing,PNC inhibitor,ALDH1A1 block,KinaseGlo FLuc
CC(=O)Nc1ccc(N2CCCCC2)c(C(=O)Nc2cccc(C)c2)c1,-8.7%,-1.7%,-3.2,11.2µM*,0.6%
Cc1ccc(CNC(=O)c2csc3c2CCCCC3)cc1,u,8.8%,59.9,10.4%,-1.0%
CC(C)NC(=O)N1CCCC2(CCN(C(=O)c3csnn3)CC2)C1,-2.4%,x,x,5.3%,-4.4%
COC(=O)c1cn[nH]c1NC(=S)Nc1ccc(Cl)c(Cl)c1,-24.4%,u,u,u,0.5%
COC(=O)c1sccc1NC(=S)Nc1ccc(F)cc1F,x,11.9%[46 µM],x,-9.5%,2.9%
CCc1ccccc1NC(=O)CSc1nc(-c2ccccc2)nn1C(=O)c1cccc([N+](=O)[O-])c1,12.6µM*,8.3%,76.4,-2.6%,-0.1%
COc1ccc(CN2C(=O)NC3(CCOc4ccccc43)C2=O)cc1F (centres undefined),-4.0%,-18.6%,-80.0*,-13.8%,3.7%
O=C(CCBr)N1CCN(C(=O)CCBr)CC1,u,u,x,0.891µM*,-5.5%
CCn1cc(NC(=O)CCl)c(C)n1,x,u,x,4.47µM*,-0.7%
Cc1cc(O)c(C(C)C)cc1CN1CCCCC1,-2.9%,x,x,-2.2%[13.5 µM],1.1%[7.66 µM]
COc1ccc(OCc2ccc(C(=O)N3CCOCC3)cc2)cc1,7.94µM*,-15.6%,5.3,-6.1%,-19.1%
O=C(N/N=C\c1ccc2c(c1)CCC2)c1ccccc1O,-8.4%,x,x,2.3%[13.5 µM],-6.4%[7.66 µM]
CCN1C(=O)C(CC(=O)Nc2ccc(Br)cc2)N(CCCc2ccccc2)C1=S (centres undefined),-5.3%,u,54.8,12.6µM*,0.0%
O=C(c1ccc2c(c1)C(=O)N(Cc1ccco1)C2=O)N1CCOCC1,-6.3%,14.9%,25.2,u,-2.7%
CNc1nc(-c2ccc(OC)cc2)c(-c2ccc(OC)cc2)s1,x,-10.2%[46 µM],x,u,4.4%
Cc1cccc2sc(NC(=O)[C@H](C)N3C(=O)C4CC=CCC4C3=O)nc12 (some centres undefined),x,x,x,14.1µM*,x
N#CC(c1ccc(O)cc1)N1CCOCC1 (centres undefined),-6.4%,0.0%,-102.8*,7.94µM*,-3.7%
CCCn1c2c(c(O)c(C(=O)NC)c1=O)CCCC2,-17.1%,-5.0%,196.1,-11.1%,-0.3%
COc1ccc2[nH]cc(CCNc3cc(-c4ccoc4)ncn3)c2c1,-8.9%,u,x,-2.6%,1.3%
Cc1ccccc1-n1sc2cc(F)ccc2c1=O,x,u,x,0.562µM*,-7.7%
CCn1c(SCc2ccccc2)nnc1C1CCCCC1,x,-4.2%,-5.7,u,x
c1cncc(-c2cc(-c3cc(-c4cccnc4)n[nH]3)[nH]n2)c1,-9.0%,x,x,25.1%[13.5 µM],-2.4%[7.66 µM]
CCCc1nnc(NC(=O)Cn2c(=O)oc3ccccc32)s1,28.2µM*,-7.5%,22.4,10µM*,2.3%
CCOC(=O)C1(C)C=C(Nc2ccc(O)cc2)C(=O)N1c1ccc(O)cc1 (centres undefined),-5.7%,u,-11.5,3.55µM*,1.9%
N#CC1=C(S)N(c2ccccc2)C(c2ccc(-c3cccc(Cl)c3)o2)NC1=O (centres undefined),31.6µM*,-0.5%,u,u,6.3%
N#Cc1cccc(-c2nccc(-n3ccnc3)n2)c1,x,0.1%,x,u,x
Cc1ccc(CN2CCC(CNc3ncnc4onc(-c5ccc(Cl)cc5)c34)CC2)cc1,x,0.9%[46 µM],x,x,x
COc1ccc(C(C#N)N2CCCCCC2)cc1OC (centres undefined),-12.4%,0.2%,-9.8,u,-0.5%

# Screening results as filed in PubChem BioAssay.
